Screens deposited in PubChem by Broad Institute.
The list is a sample of the results.
aSyn UTR act: Activators via SNCA 5'UTR binding, MLPCN; activity score, % (tested at 7.5 µM), hits read low; alpha-synuclein 5'UTR reporter, activators screen; 300,000 tested, 7.1% active; in the data active means activity score below about -60%
An asterisk follows results filed as active.

SMILES | aSyn UTR act
CC(C)c1ccc(NC(=O)c2csnn2)cc1 | -97.6*
Cc1cc(=O)n2cc(-c3ccccc3)nc2[nH]1 | -70.4*
Cc1ccc2nc(CSc3nc(C)ccc3C#N)[nH]c2c1 | 79.3
COc1ccc(NS(=O)(=O)c2cc(-c3cnc(C4CC4)o3)ccc2C)cc1 | 82.0
O=C(Nc1ncccc1O)c1ccc2c(c1)OCO2 | -207.3*
Cn1c(=O)n(/N=C/c2ccccc2)c2ccccc21 | -106.7*
Cc1ccc2nc(-c3ccc(NC(=O)c4ccco4)cc3)[nH]c2c1 | -162.9*
CCc1ccccc1NC(=O)c1cccc(NC(=O)/C=C/c2ccco2)c1 | -100.0*
Cc1cc2ccccn2c1C(=O)Nc1ccccc1 | -109.1*
O=C(CCC1CCCCC1)Nc1ccccc1O | -162.6*
CCn1c(=NC(=O)c2ccco2)sc2cccc(F)c21 | -125.9*
O=C(Nc1sc2c(c1C(=O)O)CCCCC2)c1ccco1 | -95.7*
CN(C)c1ccc(C(=O)c2ccc(O)cc2O)cc1 | -114.1*
COc1ccc(C2CC(c3ccc(Br)cc3)=NN2C(=S)Nc2ccccc2)cc1 (stereo not drawn) | -78.1*
O=C(CSCCO)Nc1ccc(C2CCCCC2)cc1 | -127.0*
COc1ccccc1Nc1nc(-c2cccnc2)cs1 | -109.8*
Cc1occc1C(=O)NN=C1C2CC3CC(C2)CC1C3 | -140.9*
COc1ccc(/C(C#N)=C/c2cccnc2)cc1 | -70.6*
CCOC(=O)c1ccc(NC(=O)C2C3CCCCC32)cc1 (stereo not drawn) | -184.5*
CN1CCCC1CCNc1ccc2c(=O)c3ccccc3oc2c1 (stereo not drawn) | -129.5*
Cc1cc(C2=NNC(=NCCc3ccccc3)SC2)c(C)n1CC1CCCO1 (stereo not drawn) | -147.4*
N/C(=N/OC(=O)c1ccc(Cl)cc1)c1ncc([N+](=O)[O-])s1 | -78.3*
Cc1ccc(OC(=O)c2oc3ccc(F)cc3c2C)c(C)c1 | -112.0*
Clc1ccc(Cl)c2sc(N3CCOCC3)nc12 | -66.1*
Cc1csc(N/N=C\c2cccnc2)n1 | -115.9*
SMILES | aSyn UTR act
CC(=O)c1ccc(Nc2nc(-c3cccnc3)cs2)cc1 | -130.4*
CN1CCN(c2ccccc2NC(=O)c2cc3c(s2)-c2ccccc2OC3)CC1 | -70.5*
O=[N+]([O-])c1ccc(-c2csc(N3CCCCCC3)n2)cc1 | -77.6*
O=C(NC1CCCC1)c1cc2cc(Br)ccc2o1 | -138.8*
O=C(/C=C/c1ccco1)Nc1nnc(-c2ccco2)s1 | -117.5*
CN(C)c1ccc(/C=N/NC(=O)c2ccnn2C)cc1 | -109.6*
Cc1cccc(Nc2nc(-c3ccc4c(c3)OCCO4)cs2)c1 | -202.7*
Cc1c(-c2ccccc2)[n+](=O)c(-c2ccc(Br)cc2)c(C)n1[O-] | -101.7*
O=C(CN1C(=O)S/C(=C\C=C\c2ccccc2)C1=O)Nc1ccc(O)cc1 | -150.0*
Nc1c(C(=O)c2ccccc2)sc2nsc(SCCN3CCOCC3)c12 | -157.1*
Cc1cc(Cl)c2oc(C(=O)N3CCN(c4ccncc4)CC3)c(C)c2c1 | 90.3
N#Cc1ccccc1CSc1nc2ccc(NC(=O)c3ccccc3C(=O)O)cc2s1 | -87.4*
CC(=O)Nc1ccc(-c2nc3ccc(NC(C)=O)cc3o2)cc1 | -103.9*
Cc1ccc2nc(SCc3nc4ccccc4c(=O)[nH]3)[nH]c2c1 | -139.5*
Cc1cccc(NC(=O)C2C3CCCCC32)c1 (stereo not drawn) | -116.9*
CCC(C)c1ccc(Nc2ncccc2C#N)cc1 (stereo not drawn) | -176.4*
O=C(Oc1c(CN2CCOCC2)cc(Cl)c2cccnc12)c1ccc(F)cc1 | 65.4
O=C(COC(=O)CC1CCCC1)Nc1cc2c(cc1Cl)C(=O)c1ccccc1C2=O | -169.3*
CC1CC(C)CN(C(=O)/C=C/c2ccc([N+](=O)[O-])s2)C1 (stereo not drawn) | -96.7*
CCCN1CCC(=O)N(CCSc2ccc(C)cc2)CC1 | -78.9*
CCc1ccccc1NC(=O)c1ccc(-c2csc(C)n2)cc1 | -143.0*
CN(C)S(=O)(=O)c1ccc(C(=O)Nc2ccc3c(c2)CCC3)cc1 | -92.9*
CC(=O)CSc1ncnc2c1cnn2-c1ccccc1 | -157.2*
CC(=C/c1ccccc1)/C=N/n1cnnc1 | 55.9
O=C(N/N=C/c1ccccc1O)c1cccc(C(F)(F)F)c1 | 82.4
SMILES | aSyn UTR act
O=C(Nc1ccc2c(c1)CCC2)Nc1ccccc1Cl | -110.2*
CC(C)(C)N(Cc1ccccc1)C(=O)CN1C(=O)c2ccccc2C1=O | -96.9*
O=C(CCc1ccccc1)Nc1ccc2c(c1)OCO2 | -122.8*
COc1ccccc1C(NC(C)=O)c1cc(Cl)c2cccnc2c1O (stereo not drawn) | 67.5
Cc1c(C(=O)N2CCc3ccccc32)oc2ccccc12 | -126.1*
S=c1[nH]c(-c2ccccc2)cn1/N=C/c1ccc(Br)cc1 | -81.4*
COC(=O)c1cc(-c2ccc(C)cc2)n[nH]1 | -106.3*
c1cncc(-c2noc(-c3cccc4ccccc34)n2)c1 | -225.5*
